Experimental findings from PubChem BioAssay AID1851 (National Center for Advancing Translational Sciences (NCATS), 2009) are described below.

Each structure is given as a SMILES string. Where “and” joins values, the source holds several entries; their conditions need not be identical. Equal values may be shown once. About 5,700 (36%) of roughly 16,000 compounds were called active. Another 24% or so got no clear call; they are omitted. The list shows a part of the results. Values without a mark were called inactive. The call rests on the fitted dose curve; in most records, active means well fitted curve in the direction sought with a large enough effect; inconclusive means small, poorly fitted or top-dose-only effect, or effect the other way; inactive means no such curve, though single readings can be large or run the other way. Peptide text beside a SMILES is read from it.
On the % scale 0 is the no-effect control and ±100 the full control effect.

Chain of Cytochrome P450 1A2 (Homo sapiens) (P05177 whole entry, looked up): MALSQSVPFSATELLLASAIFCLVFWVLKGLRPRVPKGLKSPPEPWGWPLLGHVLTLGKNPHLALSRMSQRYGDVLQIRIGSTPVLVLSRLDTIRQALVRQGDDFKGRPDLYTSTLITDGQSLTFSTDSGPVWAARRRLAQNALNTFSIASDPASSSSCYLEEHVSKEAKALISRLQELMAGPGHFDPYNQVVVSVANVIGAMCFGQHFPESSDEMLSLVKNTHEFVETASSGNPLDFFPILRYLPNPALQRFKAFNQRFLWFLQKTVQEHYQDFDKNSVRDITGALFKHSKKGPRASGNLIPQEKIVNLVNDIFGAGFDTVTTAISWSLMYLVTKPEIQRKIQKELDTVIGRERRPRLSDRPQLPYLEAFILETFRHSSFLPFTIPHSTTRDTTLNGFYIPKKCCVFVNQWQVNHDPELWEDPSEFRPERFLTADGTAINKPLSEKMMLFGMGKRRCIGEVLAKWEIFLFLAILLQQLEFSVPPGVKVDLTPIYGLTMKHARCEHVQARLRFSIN

This test addresses Cytochrome P450 1A2 (Homo sapiens) (UniProt P05177). The test is described as follows: Cytochrome panel assay with activity outcomes. Particulars: recombinant CYP, pro-luciferin dealkylation, luminescence, p450-cyp1a2; series mostly up to 57.1 µM; activity, negative = inhibition: at the top concentration.
Turning to `COc1ccc(-c2noc(C3CCCN(C(=O)c4ccccc4OC)C3)n2)cc1OC` (stereo not given), the “activity, negative = inhibition” value is -31.5%.
What is called AC50 is the concentration at which the activity in the assay is half-maximal. On to `CCOC(=O)C1=C(c2ccccc2)OC(N)=C(C#N)C1c1ccc(Cl)s1` (stereo not given), for which the AC50 was 0.398 µM (active).
For `NC[C@H](O)C1CCCCCCC1`, the AC50 result was “inactive”.
On to `CCOC(=O)Cc1csc(NC(=O)c2ccc(Cl)nc2)n1`, for which the AC50 is 10 µM (active).
In the case of `N#CCSc1ncnc2c1cnn2CCO`, the AC50 is 15.8 µM (active).
`O=C(O)CNCCc1ccccc1`: the activity, negative = inhibition is -1.5% [at 11.4 µM].
For the compound `COc1ccc(-c2nc3c([nH]2)c(=O)n(C)c(=O)n3C)c(OC)c1`, the AC50 was 2 µM (active).
As to `COc1cccc(/C=N/NC(=O)c2cc(-c3cccn3C)n[nH]2)c1`, the AC50 is 6.31 µM (active).
For the compound `Cc1ccc(C)c(/C(=N\N=C(N)N)C2CC2)c1`, the “activity, negative = inhibition” value is 1.09% [at 2.29 µM].
On the same count and under the same terms, in the case of `Cc1nn(-c2ccc(Cl)cc2)c2sc(C(=O)c3c(N)n(C)c(=O)n(C)c3=O)cc12` it was -17.7%.
For `c1ccc2c(c1)CCCc1cc(NCCN3CCOCC3)nnc1-2`, the activity, negative = inhibition is -10.5% [at 25.6 µM].
On the same count and under the same terms, to `CC(C)COP(=O)(c1ccc(N(C)C)cc1)C(O)c1ccccc1F` (stereo not given) belongs -15.4%.
As for `COC(=O)c1c(C)nc2ccccc2c1C(=O)O`, the “activity, negative = inhibition” value was -9.4%.
In the case of `O=C(COc1cccc2ccccc12)NNC(=O)c1cccs1`, the AC50 is 8.91 µM (active).
On to `CC1=CC(=C2C(=O)c3ccccc3C2=O)C=C(C)N1Cc1ccco1`, for which the AC50 is 1.58 µM (active).
Same read-out and setting: in the case of `Cn1cc(/C=N/n2cnc3scc(-c4ccccc4)c3c2=O)c2ccccc21` it was 8.91 µM (active); in that of `Cc1ccc(C)c(/C(O)=C2/C(=O)C(=O)N(CCN3CCOCC3)C2c2ccco2)c1` (stereo not given), 25.1 µM (active); in that of `CN(C)c1ccc(-c2cncnc2NCCN2CCOCC2)cc1`, 15.8 µM (active).
For the compound `C[N+](C)(C)c1nc(N)nc2c1ncn2[C@H]1O[C@@H](CO)[C@@H](O)[C@H]1O`, the activity, negative = inhibition was -4.9% [at 2.29 µM].
For the compound `Cc1noc(C)c1-c1nccc(NCc2ccccc2)n1`, the AC50 was 0.794 µM (active).
With `CCCn1c(=O)c2[nH]c(-c3ccccc3)nc2n(CCC)c1=O`, the concentration at half-maximal activity (AC50) is 0.0794 µM (active).
The same measure, in the same setting: in the case of `CCOC(=O)n1c(=O)n(Cc2ccccc2Cl)c2ccccc21` it was 4.47 µM (active); in that of `COCC(=O)N/N=C/c1ccc(Sc2nc3ccccc3s2)o1`, 15.8 µM (active).
As to `O=C(O)[C@@H]1Cc2c([nH]c3ccccc23)[C@@H](CCCCO)N1`, the activity, negative = inhibition was -9.61% [at 2.29 µM].
With `O=C(C1CCN(S(=O)(=O)N2CCOCC2)CC1)N1CCN(Cc2ccccc2)CC1`, the “activity, negative = inhibition” value was 4.96%.
`O=C(NNC(=O)c1cc2cc3ccccc3nc2s1)c1cccc(Cl)c1`: the “activity, negative = inhibition” value was -25.7%.
Consider `O=C(c1ccco1)N1CCC2(CCCN(c3ccccc3)C2)CC1`, for which the “activity, negative = inhibition” value is 6.83%.
For `O=c1[nH]ncc2c3ccccc3n(Cc3ccccc3)c12`, the AC50 is 1 µM (active).
For the compound `O=C(Cn1c(SCC(=O)N2CCc3ccccc3C2)nc2ccccc21)NC1CCCC1`, the “activity, negative = inhibition” value is -25.7%.
Consider `CN(C)Cc1ccccc1-c1nc(N(C)Cc2ccco2)c2ccccc2n1`, for which the AC50 is 0.794 µM (active).
Turning to `Cc1ccccc1C1C(C#N)=C2N=C(N)c3c(sc4c3CCCCC4)N2C2=C1C(=O)CC(C)(C)C2` (stereo not given), the “activity, negative = inhibition” value is -4.46%.
Regarding `CC[C@@]1(O)C(=O)OCc2c1cc1n(c2=O)Cc2cc3c(CN(C)C)c(O)ccc3nc2-1`, the activity, negative = inhibition was -17.9% [at 2.29 µM].
For the compound `COc1ccccc1-c1cc(NCc2ccccc2)ncn1`, the concentration at half-maximal activity (AC50) was 2.51 µM (active).
`COc1cccc(/C=N/n2c(=S)n(C)c3cc(C)c(C)cc32)c1OC`: the half-maximal activity concentration (AC50) is 2.24 µM (active).
For the compound `CCCC[C@@H]1C[C@H]1C(NC(=O)c1ccco1)c1ccccc1` (stereo not given in full), the concentration at half-maximal activity (AC50) is 2 µM (active).
As to `COc1ccccc1CNC(=O)CSc1nc2nc(C)cc(C)n2n1`, the “activity, negative = inhibition” value was -3.92%.
On to `COC(=O)[C@@H]1CC[C@H](C)[C@@H](c2ccc(C)cc2)N1C(=O)c1ccc(/C=N\O[C@@H](C)c2cn([C@H](CO)Cc3ccccc3)nn2)cc1`, for which the activity, negative = inhibition is -8.03% [at 11.4 µM] and -18.7% [at 11.4 µM].
On to `CCCn1c(=O)c2[nH]c(C3CCCC3)nc2n(CCC)c1=O`, for which the AC50 was 0.251 µM (active).
Regarding `Cc1ccc(CCN2CC(C(=O)NC3CCCC3)CC2=O)cc1` (stereo not given), the “activity, negative = inhibition” value was -27.7%.
On to `O=C1C(SCCO)=C(SCCO)C(=O)c2ccccc21`, for which the AC50 was 0.631 µM (active).
As to `CCOc1cc(/C=C2/SC(=O)N(CC(=O)N3CCc4ccccc4C3)C2=O)ccc1OCC(=O)O`, the “activity, negative = inhibition” value was 6.34%.
On to `COc1cccc(-c2nccc(NC3CCNCC3)n2)c1`, for which the AC50 was 6.31 µM (active).
For `COc1ccc(-n2c(=O)[nH]cc(C(=O)Nc3ccc4c(c3)OCCO4)c2=O)cc1`, the “activity, negative = inhibition” value is -16.7%.
Consider `Oc1ccc(Cn2c(-c3ccc(O)cc3)nc3ccccc32)cc1`, for which the activity, negative = inhibition was -5.47% [at 11.4 µM].
Consider `CC(=O)N[C@@H](CC(=O)O)C(=O)N[C@@H](CCC(=O)O)C(=O)O` (Ac-Asp-Glu-OH), for which the AC50 result was “inactive”.
Take `O=C(NCCCN1CCC(Cc2ccccc2)CC1)C1CCN(S(=O)(=O)N2CCOCC2)CC1`: the “activity, negative = inhibition” value is -11.5%.
In the case of `O=C(c1ccco1)N1CCC2(CC1)CCN(c1ccccc1)CC2`, the “activity, negative = inhibition” value was -19%.
As to `CC(=O)Nc1ccccc1C(=O)C(=O)O`, the “activity, negative = inhibition” value was -3.38%.
Turning to `Cc1ccccc1-c1nc(CS(=O)CC(=O)NCCN2CCN(Cc3ccccc3)CC2)c(C)o1` (stereo not given), the “activity, negative = inhibition” value was -37.3%.
For the compound `Cc1ccc2nc(/C(C#N)=C\c3ccc(OC(=O)c4cccs4)cc3)[nH]c2c1`, the AC50 is 2.51 µM (active).
On to `Cc1ccc(C(=O)NC2CCCCCC2)cc1N1CCCC1=O`, for which the “activity, negative = inhibition” value was -22.9%.
Take `O=C(NCCc1ccccc1)c1noc2c1CCc1ccccc1-2`: the AC50 is 1.26 µM (active).
As for `OC[C@@H]1NC[C@@H](O)[C@H]1O`, the “activity, negative = inhibition” value is -7.03%.
Still for that read-out and setting: in the case of `O=C1C2=CC[C@H]3C(=O)N(c4cccc(Oc5ccccc5)c4)C(=O)[C@@H]3[C@@H]2[C@H](O)[C@@H]2O[C@H]12` it was -1.58% [at 11.4 µM]; in that of `CCO/C(C)=N/n1c2nc3ccccc3nc2c2c(=O)n(CC(C)C)c(C)nc21`, -20.5%; in that of `CC1CCCN(CC(O)COCC2COc3ccccc3O2)C1` (stereo not given), -7.91%.
For the compound `O=S(=O)(Nc1ccc2oc(-c3ccccc3)nc2c1)c1ccccc1`, the AC50 was 5.01 µM (active).
In the case of `CS(=O)(=O)N1CCC2(CC1)CN(C(=O)Nc1cccc(C#N)c1)C2`, the “activity, negative = inhibition” value is -18.1%.
On to `COc1ccc(CNC(=O)CN(CC2CCCO2)C(=O)CNS(=O)(=O)c2ccccc2)cc1` (stereo not given), for which the “activity, negative = inhibition” value is -14.5%.
As for `Cc1ccc(C(=O)COC(=O)c2ccc3c(c2)C(=O)N(c2cccc4ncccc24)C3=O)cc1C`, the “activity, negative = inhibition” value was -1.92%.
With `NS(=O)(=O)c1ccc(N=Nc2c(O)c(C(=O)O)cc3ccccc23)cc1`, the activity, negative = inhibition is -20.8% [at 11.4 µM].
The same measure, in the same setting: in the case of `NC1=C2NC=N[C@@H]2N(C/C=C\c2ccccc2)C=N1` it was -12.4% [at 2.29 µM].
In the case of `N[C@H](C(=O)O)c1ccc(C(=O)O)cc1`, the “activity, negative = inhibition” value is -18.9%.
Regarding `O=C(O)NCC1CCCCC1` (tested in a mixture with another compound), the activity, negative = inhibition is -10.2% [at 11.4 µM].
Take `CC(=O)N1CCC[C@@]2(CCN(c3ccncc3)C2)C1`: the “activity, negative = inhibition” value is 1.12%.
For `CO[C@H]1COC(=O)[C@H](C)NC(=O)C/C=C\[C@@H](C)[C@@H](NS(=O)(=O)c2ccc(C)cc2)COC(=O)C/C=C\[C@@H]1C`, the activity, negative = inhibition was -0.0135% [at 11.4 µM].
As for `Cc1ccc2c(c1)C1(SCCS1)C(=O)N2`, the AC50 is 0.891 µM (active).
Same read-out and setting: in the case of `Cc1csc(NC(=O)Cc2c[nH]c3ccccc23)n1` it was 11.2 µM (active); in that of `O=c1c2cc(Br)ccc2[nH]c(=S)n1Cc1cccnc1`, 0.251 µM (active).
As for `Cc1cc(C)cc(-n2nnnc2-c2cn(C)nc2C(F)(F)F)c1`, the “activity, negative = inhibition” value is -26.4%.
For the compound `CS(=O)(=O)c1ccc(-c2cc(Br)sc2-c2ccc(F)cc2)cc1`, the AC50 was 0.398 µM (active).
As to `O=S(=O)(NCc1cccnc1)c1ccc(Cl)nc1`, the “activity, negative = inhibition” value was -6.12%.
As to `CN1C[C@H](c2ccccc2)C(O)([C@]2(c3ccccc3)CN(C)C[C@@H](c3ccccc3)C2=O)[C@H](c2ccccc2)C1` (stereo not given in full), the activity, negative = inhibition is -5.45% [at 11.4 µM].
With `O=C(CSc1nnc2c(n1)[nH]c1ccc(F)cc12)OCc1ccccc1`, the AC50 is 0.501 µM (active).
On the same count and under the same terms, to `CN(C)c1ccc(-c2cc(-n3ccnc3)ncn2)cc1` belongs 0.158 µM (active); to `O=c1c2ccccc2nc2n1CCc1c-2[nH]c2ccccc12`, 0.316 µM (active).
Take `CS(=O)(=O)N1CCC2(CC1)CN(c1ncccn1)C2`: the “activity, negative = inhibition” value is 16.3%.
Consider `CN1CCN(/C=N/C2=C(C#N)C(c3ccccc3)C3=C(CC(C)(C)CC3=O)O2)CC1` (stereo not given), for which the “activity, negative = inhibition” value is -16.3%.
As to `O=C(CSCc1ccc(Cl)cc1)Nc1nccs1`, the AC50 is 0.178 µM (active).
`Cc1ccc(-c2csc(N3CCC(NS(=O)(=O)c4ccc5c(c4)OCCO5)CC3)n2)cc1`: the concentration at half-maximal activity (AC50) was 5.01 µM (active).
For `NNC(=O)c1ccc[n+](CCc2ccccc2)c1`, the activity, negative = inhibition is -20.6% [at 11.4 µM].
Consider `Cn1nc(C(F)(F)F)c(/C=N/OC(=O)c2ccc(Cl)cc2)c1Cl`, for which the half-maximal activity concentration (AC50) was 12.6 µM (active).
`CCC(=O)c1ccc(OCC(O)CN2CCCCC2)cc1` (stereo not given): the “activity, negative = inhibition” value was 9.96%.
Turning to `COc1ccccc1NC(=O)CC1COc2ccccc2O1` (stereo not given), the AC50 is 7.08 µM (active).
Take `COc1cccc(NC(=O)c2cc(-c3cccnc3)nc3c(Cl)cccc23)c1`: the AC50 was 8.91 µM (active).
For `COc1ccc2cc3[n+](cc2c1OC)CCc1cc2c(cc1-3)OCO2`, the AC50 is 5.01 µM (active).
The same measure, in the same setting: in the case of `CCCN1CC=C2C(C#N)=C(N)C(C#N)(C#N)C(c3cc(OC)ccc3OC)C2C1` (stereo not given) it was 31.6 µM (active).
Take `N#Cc1cccc(-c2cncnc2NCc2ccccc2)c1`: the AC50 was 5.01 µM (active).
Consider `COc1cccc(OCC(=O)NN=C2c3ccccc3-c3ccccc32)c1`, for which the AC50 is 0.501 µM (active).
Turning to `COc1cccc(-c2nccc(NCc3ccccc3OC)n2)c1`, the AC50 is 1.26 µM (active).
As to `C[C@H]1CC[C@H]2C(=O)N[C@H](Cc3ccccc3)C(=O)N2[C@@H]1c1ccccc1`, the activity, negative = inhibition is -2.57% [at 11.4 µM].
As to `Cc1cc(C)n(C(=O)c2cc3c(s2)CCCC3)n1`, the AC50 was 0.282 µM (active).
Take `COC(=O)[C@@H]1CC[C@H](C)[C@@H](c2ccc(C)cc2)N1C(=O)c1ccc(/C=N\OC[C@@H](C)[C@H](OCc2ccccc2)C(C)C)cc1`: the activity, negative = inhibition was -8.55% [at 11.4 µM].
With `O=C(c1cccc(F)c1)N1CCC2(CCCN(Cc3ccccc3)C2)CC1`, the AC50 entry is “inactive”.
In the case of `COc1cccc(Cn2c(=O)c(-c3cn(C)c4ccccc34)nc3cncnc32)c1`, the AC50 is 1 µM (active).
